# Hits are enriched below; roughly 1.3% of the tested compounds scored in any of these assays.
# AmpC inh detg – inhibitors of E. coli AmpC beta-lactamase with detergent; P00811; AmpC hydrolysis of nitrocefin, absorbance 480 nm, 0.01% Triton; 0.041% of 370,000 active; Potency, µM (highest dose often 114 µM), usual class: inhibitors; AID 485294; further: nearly all actives have a fitted effect of over 25% in size
# Target sequence (P00811 whole entry, looked up): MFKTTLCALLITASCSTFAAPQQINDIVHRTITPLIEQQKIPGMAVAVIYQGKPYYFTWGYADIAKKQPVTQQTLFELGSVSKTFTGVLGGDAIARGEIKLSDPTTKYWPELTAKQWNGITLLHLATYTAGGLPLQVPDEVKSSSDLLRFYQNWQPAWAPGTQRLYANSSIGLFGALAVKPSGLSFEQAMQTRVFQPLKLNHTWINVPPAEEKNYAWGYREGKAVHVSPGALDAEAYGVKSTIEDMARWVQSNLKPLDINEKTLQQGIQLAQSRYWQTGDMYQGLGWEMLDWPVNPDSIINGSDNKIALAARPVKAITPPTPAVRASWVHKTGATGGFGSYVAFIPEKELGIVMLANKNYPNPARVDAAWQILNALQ
#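 20 mM phosphate pH 7.0 + 0.01% (detergent screen) or 0.0001% Triton X-100; 5.3 nM AmpC reagent; cpd preinc 15 min RT; nitrocefin (800 uM stock) to start; A480 q20 s × 4 min; Activity was normalised to no-enzyme and no-compound control wells.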
# AmpC no deterg – blocks E. coli AmpC beta-lactamase in detergent-free assay; P00811; AmpC nitrocefin hydrolysis, absorbance 480 nm, 0.0001% Triton; Potency, µM (doses to about 57.1 µM), most hits filed as inhibitors; 0.52% of 330,000 active; AID 485341; further: nearly all actives have a fitted effect of over 20% in size
#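 AmpC (5.3 nM in the dispensed reagent) in 20 mM phosphate pH 7.0 with 0.01% (detergent screen) or 0.0001% Triton X-100 was preincubated with compounds for 15 min at room temperature. Nitrocefin was then added from an 800 uM solution, and hydrolysis was followed at 480 nm.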
# LmPK inh – inhibitors of Leishmania mexicana pyruvate kinase. Q27686. purified LmPK, Kinase-Glo ATP luminescence, 1 h. Potency, µM (highest dose often 57.5 µM), most hits filed as inhibitors. 0.37% of 290,000 active. AID 1721
#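 Purified LmPK (0.1 nM) with 0.5 mM PEP and 0.1 mM ADP in imidazole buffer pH 7.2 with MgCl2/KCl, 1 h at room temperature. ATP formed was read by luciferase luminescence and normalized to no-enzyme and uninhibited controls.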
# AMA1 RON2 block – AMA1-RON2 (P. falciparum) interaction inhibition; AlphaScreen AMA1-biotinylated RON2 peptide binding; Potency, µM (highest dose often 58.2 µM), most hits filed as inhibitors; 0.2% of 360,000 active; AID 720542; further: nearly all actives have a fitted effect of over 45% in size
#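 AMA1 (3D7) with his tag at 25 nM final met compounds first, then biotinylated RON2 peptide at 25 nM; detection used donor plus acceptor beads, 10 µg/mL apiece, read by AlphaScreen after 30 min at room temperature.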
# Giardia FBPA inh-1 – Giardia lamblia aldolase inhibition. Potency, µM (doses to about 59.6 µM), hits mostly inhibitors. 0.71% of 290,000 active. A8B2U2. purified Giardia FBPA; further: nearly all actives have a fitted effect of over 55% in size
# Target sequence (A8B2U2 whole entry, looked up): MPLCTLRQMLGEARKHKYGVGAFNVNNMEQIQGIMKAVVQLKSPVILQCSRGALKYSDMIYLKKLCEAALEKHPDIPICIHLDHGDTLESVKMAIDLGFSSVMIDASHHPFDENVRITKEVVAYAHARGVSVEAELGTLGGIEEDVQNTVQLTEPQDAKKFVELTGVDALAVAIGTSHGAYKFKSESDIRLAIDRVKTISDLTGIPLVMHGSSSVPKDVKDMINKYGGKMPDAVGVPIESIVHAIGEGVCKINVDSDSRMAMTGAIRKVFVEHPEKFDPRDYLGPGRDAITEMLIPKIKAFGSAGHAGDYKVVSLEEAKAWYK
#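 40 nM FBPA preincubated 10 min at RT with compound (up to 57.5 uM final), then substrate plus GAPDH/TPI/NAD/arsenate coupling and diaphorase/resazurin added. Fluorescence read after 20 min at RT, 525/598 nm.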
# Giardia growth – blocks growth of Giardia lamblia trophozoites. AID 2785. shares compounds with Giardia FBPA inh-1. Giardia lamblia trophozoite growth inhibition. 5% of 1,500 active. Potency, µM (series often up to 57.5 µM), usual class: inhibitors;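 further: trophozoites exposed to compound for 48 h at 37 °C; nearly all actives have a fitted effect of over 70% in size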
# Mammalian tox – counter-screen for Giardia aldolase inhibitors: mammalian cell toxicity; shares compounds with Giardia FBPA inh-1; mammalian cell viability counter-screen, qHTS; Potency, µM (highest dose often 57.5 µM), actives largely listed as inhibitors; 4% of 1,500 active;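 further: Chinese hamster ovary cells used as mammalian cytotoxicity surrogate; viability measured as cellular ATP by luminescence; compound exposure lasted 48 h before reading; nearly all actives have a fitted effect of over 60% in size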
# Giardia FBPA inh-2 – confirmation of Giardia fructose-bisphosphate aldolase inhibitors | shares compounds with Giardia FBPA inh-1 | Potency, µM (titrated, usually from 57.5 µM), hits mostly inhibitors | AID 2787 | 5% of 1,500 active | purified Giardia aldolase enzyme activity, qHTS; further: nearly all actives have a fitted effect of over 45% in size
# Rabbit aldolase – rabbit FBP aldolase inhibition by Giardia aldolase hits; shares compounds with Giardia FBPA inh-1; Rabbit muscle FBPA enzyme inhibition, selectivity counter-screen; Potency, µM (highest dose often 57.5 µM), hits mostly inhibitors; 4% of 1,500 active; further: nearly all actives have a fitted effect of over 60% in size
# GAPDH coupling – GAPDH inhibition flagged for Giardia aldolase hits; shares compounds with Giardia FBPA inh-1; GAPDH coupling enzyme counterscreen, biochemical, qHTS; Potency, µM (titrated, usually from 57.5 µM), most hits filed as inhibitors; 6% of 1,500 active; AID 2795; further: nearly all actives have a fitted effect of over 55% in size
# Hits are given with their value; n = inactive; u = inconclusive; x = no result shown; [ ] = another dose, or the depositor's remark. The call rests on the fitted dose curve; in most records, active means well fitted curve in the direction sought with a large enough effect; inconclusive means small, poorly fitted or top-dose-only effect, or another doubt; inactive means no such curve, though single readings can be large; an effect the other way counts as inactive or inconclusive.
SMILES,AmpC inh detg,AmpC no deterg,LmPK inh,AMA1 RON2 block,Giardia FBPA inh-1,Giardia growth,Mammalian tox,Giardia FBPA inh-2,Rabbit aldolase,GAPDH coupling
CC(C)(C)c1ccc(S(=O)(=O)/N=C2\C=C(NS(=O)(=O)c3ccccc3)C(=O)c3ccccc32)cc1,n,n,n,n,u,x,x,x,x,x
COCc1cc(=O)[nH]c(-c2csc(C)n2)n1,n,n,n,n,4.46µM,n,n,n,n,n
N[C@@H](CSS(=O)(=O)O)C(=O)O,x,x,x,x,u,n,n,22µM,14µM,22µM
Nn1c(SCC(=O)Nc2ccc3c(c2)OCCO3)nncc1=O,n,n,n,n,25.1µM,n,n,n,n,n
Cc1ccc(NC(=O)CSc2nccn2C2CCCC2)cc1Cl,n,x,x,x,x,x,x,x,x,x
CC(C)CN(C(=O)CN1C(=O)NC(c2ccccc2)(c2ccccc2)C1=O)C1CCS(=O)(=O)C1 (configuration not stated),n,n,x,n[11.6 µM],x,x,x,x,x,x
C=CCCC(=O)N1C[C@H]2CON(C)[C@H]2C[C@H]1c1ccc(N2CCCCC2)cc1,x,x,x,n,x,x,x,x,x,x
Cc1ccc(NC(=S)Nn2cnnc2)cc1,n,n,n,n,15.8µM,u,n,n,n,n
Oc1cccc2nc3ccccc3nc12,n,n,n,n,17.7µM,n[10.4 µM],n,u,n,u
CC1(C)CC(Cc2nc(=S)[nH][nH]2)C(=O)O1 (configuration not stated),n,n,n,n,6.29µM,n,n,n,n,n
C[C@@H]1O[C@@H](OC[C@@H]2O[C@H](Oc3c(-c4ccc(O)cc4)oc4cc(O)cc(O)c4c3=O)[C@@H](O)[C@H](O)[C@H]2O)[C@H](O)[C@H](O)[C@H]1O,x,n,x,n,x,x,x,x,x,x
COc1ccc(NC(C)=O)cc1NC(C)c1nc2sc(C)c(C)c2c(=O)[nH]1 (configuration not stated),n,n,n,n,8.89µM,n[10.4 µM],n,u,u,u
CCOc1c(Br)cc(C2C=C(C(=O)O)Nc3ncnn32)cc1OC (configuration not stated),n,x,x,x,x,x,x,x,x,x
O=C(COc1ccccc1F)Nc1cc(S(=O)(=O)Nc2cccc(Cl)c2)ccc1O,n,n,x,n,x,x,x,x,x,x
CN1CCC(NCCC(c2ccc(F)cc2)c2ccc(Cl)cc2)CC1 (configuration not stated),n,n,n,n,14µM,u,20µM,n,n,n
COCCNC(=O)C1CCCN(C(=O)c2nc3ccccc3s2)CC1 (configuration not stated),x,x,x,n,x,x,x,x,x,x
CSc1ccc(CN2C(=O)C(F)(F)Oc3c(C(C)=O)cccc32)cc1,x,x,x,n,x,x,x,x,x,x
CN(C)C(=O)CSc1ccc(S(=O)(=O)N2CCOCC2)cn1,n,n,x,n,x,x,x,x,x,x
Cc1cccc(NC(=S)Nn2cnnc2)c1C,n,n,n,n,7.92µM,u,n,n,n,n
CCN(CC)S(=O)(=O)c1cc(OC)ccc1N=Nc1ccc(O)c2ncccc12,n,n,n,n,u,n,29.1µM,u,n,u
Cn1[nH]c(-c2ccccc2)c(/C=N/O)c1=O,n,n,n,n,15.8µM,n[10.4 µM],n,n,n,n
Cc1cc(NCc2ccncc2)ccc1Br,n,n,n,25.1µM,22.3µM,n,n,n,n,n
CCOc1ccc(CNC(=O)c2cc3c(=O)oc4ccc(C)cc4c3s2)cc1,n,x,x,x,x,x,x,x,x,x
Cc1cc(N/N=C(/CCC(=O)O)C(=O)O)nc2ccccc12,u,n,n,n,15.8µM,n[10.4 µM],n,n,n,u
Cc1no[n+]([O-])c1COc1cccc(/C=N/Nc2nncn2N)c1,n,n,n,n,14.1µM,n,n,17.8µM,u,20µM
SMILES,AmpC inh detg,AmpC no deterg,LmPK inh,AMA1 RON2 block,Giardia FBPA inh-1,Giardia growth,Mammalian tox,Giardia FBPA inh-2,Rabbit aldolase,GAPDH coupling
O=C(Nc1nnc(C2=COCCO2)o1)c1ccc(S(=O)(=O)N2CCCCC2)cc1,n,n,n[11.5 µM],n,16µM,u,n,n,n,n
CCc1nnc(NC(=O)CSc2nncc(=O)n2N)s1,n,n,n,n,25.1µM,n,n,n,n,n
COc1ccc(/C=C/C(=O)c2ccccc2)cc1COc1ccc(F)cc1,n,n,n,n,n,x,x,x,x,x
COc1ccc(CNc2ncc(-c3cccc([N+](=O)[O-])c3)n2C)c(OC)c1OC,n,n,n,u,25µM,u,n,n,n,n
CCCN1CCC(N2CCN(c3ccc([N+](=O)[O-])cc3)CC2)CC1,u,n,n,u,15.8µM,n[10.4 µM],n,n,n,n
O=C(c1ccccc1Cl)N1N=C(c2cccs2)CC1c1cccc(O)c1 (configuration not stated),n,n,n,n,x,x,x,x,x,x
CCOc1ccc2nc(-c3ccccc3)[nH]c2c1,n,n,u,n,n,x,x,x,x,x
Cc1nc2[nH]c(=S)[nH]c(=O)c2nc1C,x,x,x,n,x,x,x,x,x,x
COc1cc(/C=N\NC(=O)CNC(=O)C(c2ccccc2)c2ccccc2)ccc1O,n,n,n,n,n,x,x,x,x,x
N#C/C(=C\c1ccc([N+](=O)[O-])cc1)c1ccccn1,n,n,n,n,n,x,x,x,x,x
Cc1ccccc1OCC(O)CN1CCN(CC(O)COc2ccccc2C)C(C)C1 (configuration not stated),n,n,n,n,14µM,n,n,n,n,n
CCn1cc(C(=O)OCC(=O)Nc2ccc(F)cc2F)c(=O)c2ccc(C)nc21,n,x,x,x,x,x,x,x,x,x
COC(=O)c1cccc(OCC(O)Cn2cnc3cc(C)c(C)cc32)c1 (configuration not stated),n,n,n,n,n,x,x,x,x,x
Nc1nc(Nc2ccccc2F)sc1C(=O)c1ccc(Cl)cc1,n,x,x,x,x,x,x,x,x,x
CCOc1ccc(N=Nc2ccc(O)c3ncccc23)cc1,n,n,n,n,n,n,n,u,n,n
O=C(Cc1c(F)cccc1Cl)NNC(=S)Nc1ccc(S(=O)(=O)Nc2ncccn2)cc1,n,n,n,n,14.1µM,n[10.4 µM],n,n,n,n
CSc1nc2ccccc2s1,u,n,n,n,n,x,x,x,x,x
Cn1ncc(N=Cc2ccccc2)c1C(N)=O,n,n,n,n,n,x,x,x,x,x
CCS(=O)(=O)C1=NN2C(=N)/C(=C\c3ccc(OS(=O)(=O)c4ccccc4)cc3)C(=O)N=C2S1,n,n,n,n,x,x,x,x,x,x

# Bioassay records as filed in PubChem BioAssay.
